# Columns and labels:
# Experiment in all cases: DAPPL (digital affinity profiling via proximity ligation, sequencing); 10 mM Tris-HCl pH 7.5, 50 mM NaCl, 1 mM DTT, 4% glycerol, room temperature, 30 min; GST-TFs on glutathione beads, 16-mer random dsDNA library, 0.1% formaldehyde crosslink after washing; high values mean tight binding
# [1] = target: T1, FLI1 (Homo sapiens, UniProt Q01543 1-452); conditions: protein: recombinant; tags: N-terminal GST; dsDNA, one strand shown
# T1 sequence: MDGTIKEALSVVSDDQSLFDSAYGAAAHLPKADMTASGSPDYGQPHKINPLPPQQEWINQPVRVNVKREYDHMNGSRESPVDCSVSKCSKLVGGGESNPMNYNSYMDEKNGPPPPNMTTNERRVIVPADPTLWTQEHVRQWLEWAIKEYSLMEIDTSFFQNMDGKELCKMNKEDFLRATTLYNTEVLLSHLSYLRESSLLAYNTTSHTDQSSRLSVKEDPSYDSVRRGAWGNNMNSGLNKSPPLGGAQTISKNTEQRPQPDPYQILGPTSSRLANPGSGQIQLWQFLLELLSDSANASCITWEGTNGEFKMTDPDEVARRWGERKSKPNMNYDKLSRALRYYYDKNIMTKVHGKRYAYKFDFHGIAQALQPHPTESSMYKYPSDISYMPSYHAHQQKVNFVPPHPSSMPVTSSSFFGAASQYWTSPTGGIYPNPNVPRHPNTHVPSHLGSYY
# In short: (§1)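 Human transcription factors fused to GST were expressed in yeast, captured on glutathione beads, given DNA barcodes and pooled with a GST-only negative control. Pools were incubated with 200 nmole of a 16-mer random double-stranded DNA library in Tris/NaCl/DTT/glycerol buffer at room temperature for 30 min. They were then washed, crosslinked with 0.1% formaldehyde, proximity-ligated (BsaI/T4 ligase, 1 h, 37 °C), PCR-amplified and sequenced on an Illumina NextSeq500. Binding signal is each 6-mer's read frequency for a factor divided by its frequency for the GST control.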
# [2] = target: T2, ELK1 (Homo sapiens, UniProt P19419 1-428); conditions: protein: recombinant; tags: N-terminal GST; dsDNA, one strand shown
# T2 sequence: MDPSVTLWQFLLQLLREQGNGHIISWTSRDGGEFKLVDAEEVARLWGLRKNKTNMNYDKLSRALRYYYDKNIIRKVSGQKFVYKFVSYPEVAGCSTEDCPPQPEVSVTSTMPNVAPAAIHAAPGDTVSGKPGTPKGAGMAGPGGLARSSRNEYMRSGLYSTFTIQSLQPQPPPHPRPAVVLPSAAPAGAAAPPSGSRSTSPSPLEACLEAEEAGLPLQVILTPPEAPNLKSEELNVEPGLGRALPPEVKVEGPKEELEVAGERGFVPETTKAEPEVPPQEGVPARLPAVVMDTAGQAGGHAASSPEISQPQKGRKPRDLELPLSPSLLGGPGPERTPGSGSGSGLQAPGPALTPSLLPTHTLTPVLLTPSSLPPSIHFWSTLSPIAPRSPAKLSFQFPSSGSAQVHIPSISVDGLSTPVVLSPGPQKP
# In short: as §1
# [3] = target: T3, GABPA (Homo sapiens, UniProt Q06546 1-454); conditions: protein: recombinant; tags: N-terminal GST; dsDNA, one strand shown
# T3 sequence: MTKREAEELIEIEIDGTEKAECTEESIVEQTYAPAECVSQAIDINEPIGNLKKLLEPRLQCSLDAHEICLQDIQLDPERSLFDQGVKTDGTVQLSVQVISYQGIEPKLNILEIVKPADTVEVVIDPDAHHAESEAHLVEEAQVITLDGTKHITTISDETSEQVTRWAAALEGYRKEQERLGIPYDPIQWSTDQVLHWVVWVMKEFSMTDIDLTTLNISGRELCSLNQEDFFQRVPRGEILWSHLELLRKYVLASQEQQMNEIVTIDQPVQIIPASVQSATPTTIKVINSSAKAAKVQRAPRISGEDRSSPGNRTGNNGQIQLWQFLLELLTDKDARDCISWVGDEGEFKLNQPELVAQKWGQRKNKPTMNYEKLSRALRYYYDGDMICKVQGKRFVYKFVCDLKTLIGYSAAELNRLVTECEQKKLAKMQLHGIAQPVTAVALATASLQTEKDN
# In short: as §1
# [4] = target: T4, ERG (Homo sapiens, UniProt P11308 1-479); conditions: protein: recombinant; tags: N-terminal GST; dsDNA, one strand shown
# T4 sequence: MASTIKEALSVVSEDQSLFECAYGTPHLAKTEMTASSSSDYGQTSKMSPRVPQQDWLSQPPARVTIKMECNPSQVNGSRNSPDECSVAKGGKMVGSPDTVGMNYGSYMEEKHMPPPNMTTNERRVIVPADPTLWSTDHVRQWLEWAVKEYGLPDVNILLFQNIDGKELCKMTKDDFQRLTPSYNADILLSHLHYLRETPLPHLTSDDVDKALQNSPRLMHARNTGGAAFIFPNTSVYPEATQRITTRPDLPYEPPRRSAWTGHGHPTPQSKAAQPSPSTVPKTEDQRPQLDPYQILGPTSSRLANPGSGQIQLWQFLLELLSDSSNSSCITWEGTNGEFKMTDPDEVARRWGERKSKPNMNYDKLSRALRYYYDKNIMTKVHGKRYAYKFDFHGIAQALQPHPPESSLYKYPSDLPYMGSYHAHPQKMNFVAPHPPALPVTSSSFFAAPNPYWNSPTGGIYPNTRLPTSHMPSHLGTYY
# In short: as §1
# [5] = target: ELF1 (Homo sapiens, UniProt P32519 1-619); conditions: protein: recombinant; tags: N-terminal GST; dsDNA, one strand shown
# ELF1, sequence (P32519 whole entry): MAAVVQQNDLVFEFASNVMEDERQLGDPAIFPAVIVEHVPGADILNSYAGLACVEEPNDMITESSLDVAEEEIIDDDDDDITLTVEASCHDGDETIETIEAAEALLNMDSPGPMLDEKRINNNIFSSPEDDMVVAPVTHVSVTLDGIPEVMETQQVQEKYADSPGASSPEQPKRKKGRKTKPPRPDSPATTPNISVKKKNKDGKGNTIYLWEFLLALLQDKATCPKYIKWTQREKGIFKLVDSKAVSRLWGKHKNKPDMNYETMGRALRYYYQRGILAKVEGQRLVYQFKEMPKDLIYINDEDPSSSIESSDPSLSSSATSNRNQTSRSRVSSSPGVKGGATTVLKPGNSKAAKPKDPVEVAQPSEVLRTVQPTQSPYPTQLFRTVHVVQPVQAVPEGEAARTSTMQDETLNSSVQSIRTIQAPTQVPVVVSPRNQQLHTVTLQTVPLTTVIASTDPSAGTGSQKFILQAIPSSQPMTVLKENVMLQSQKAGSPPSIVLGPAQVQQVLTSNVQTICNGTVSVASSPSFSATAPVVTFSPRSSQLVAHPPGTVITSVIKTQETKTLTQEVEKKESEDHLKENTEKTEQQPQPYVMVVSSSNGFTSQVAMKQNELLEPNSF
# In short: as §1
# [6] = target: T5, EHF (Homo sapiens, UniProt Q9NZC4 1-300); conditions: protein: recombinant; tags: N-terminal GST; dsDNA, one strand shown
# T5 sequence: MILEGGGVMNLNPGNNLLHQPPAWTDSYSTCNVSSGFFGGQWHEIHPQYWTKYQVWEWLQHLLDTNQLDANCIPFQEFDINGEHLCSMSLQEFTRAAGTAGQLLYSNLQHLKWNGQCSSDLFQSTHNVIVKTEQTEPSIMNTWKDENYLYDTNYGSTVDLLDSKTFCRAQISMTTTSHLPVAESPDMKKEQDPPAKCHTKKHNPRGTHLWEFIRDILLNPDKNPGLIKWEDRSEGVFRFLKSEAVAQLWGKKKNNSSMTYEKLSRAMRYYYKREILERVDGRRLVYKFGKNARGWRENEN
# In short: as §1
# [7] = target: SPI1 (Homo sapiens, UniProt P17947 1-270); conditions: protein: recombinant; tags: N-terminal GST; dsDNA, one strand shown
# In short: as §1
# [8] = target: SPIB (Homo sapiens, UniProt Q01892 1-262); conditions: protein: recombinant; tags: N-terminal GST; dsDNA, one strand shown
# SPIB, sequence (Q01892 whole entry): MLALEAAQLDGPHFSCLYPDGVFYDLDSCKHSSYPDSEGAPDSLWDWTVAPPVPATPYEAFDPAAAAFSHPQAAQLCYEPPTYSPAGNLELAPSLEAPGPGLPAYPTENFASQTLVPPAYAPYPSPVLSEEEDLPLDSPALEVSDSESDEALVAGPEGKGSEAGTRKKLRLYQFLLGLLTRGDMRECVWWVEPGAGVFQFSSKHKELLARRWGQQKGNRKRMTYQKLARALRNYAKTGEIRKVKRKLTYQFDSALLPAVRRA
# In short: as §1
# [9] = target: T6, ELK3 (Homo sapiens, UniProt P41970 1-407); conditions: protein: recombinant; tags: N-terminal GST; dsDNA, one strand shown
# T6 sequence: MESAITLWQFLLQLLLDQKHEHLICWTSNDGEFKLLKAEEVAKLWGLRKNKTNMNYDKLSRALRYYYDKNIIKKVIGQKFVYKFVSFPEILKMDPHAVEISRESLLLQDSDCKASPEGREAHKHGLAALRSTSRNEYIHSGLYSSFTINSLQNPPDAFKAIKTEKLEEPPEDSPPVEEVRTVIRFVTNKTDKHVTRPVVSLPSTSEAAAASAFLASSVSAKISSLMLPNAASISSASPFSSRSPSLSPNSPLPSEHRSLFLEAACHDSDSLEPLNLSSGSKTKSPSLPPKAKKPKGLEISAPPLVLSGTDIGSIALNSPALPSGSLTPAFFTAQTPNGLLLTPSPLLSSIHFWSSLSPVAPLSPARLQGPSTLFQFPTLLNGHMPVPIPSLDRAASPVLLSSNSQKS
# In short: as §1
# [10] = target: T7, FEV (Homo sapiens, UniProt Q99581 1-238); conditions: protein: recombinant; tags: N-terminal GST; dsDNA, one strand shown
# T7 sequence: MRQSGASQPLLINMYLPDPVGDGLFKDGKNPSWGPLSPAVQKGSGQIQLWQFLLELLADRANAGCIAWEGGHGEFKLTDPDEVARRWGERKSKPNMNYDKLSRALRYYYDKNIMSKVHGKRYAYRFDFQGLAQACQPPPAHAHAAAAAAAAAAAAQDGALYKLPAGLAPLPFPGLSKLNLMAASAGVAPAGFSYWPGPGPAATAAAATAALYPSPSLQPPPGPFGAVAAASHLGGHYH
# In short: as §1
# [11] = target: ETV5 (Homo sapiens, UniProt P41161 1-510); conditions: protein: recombinant; tags: N-terminal GST; dsDNA, one strand shown
# ETV5, sequence (P41161 whole entry): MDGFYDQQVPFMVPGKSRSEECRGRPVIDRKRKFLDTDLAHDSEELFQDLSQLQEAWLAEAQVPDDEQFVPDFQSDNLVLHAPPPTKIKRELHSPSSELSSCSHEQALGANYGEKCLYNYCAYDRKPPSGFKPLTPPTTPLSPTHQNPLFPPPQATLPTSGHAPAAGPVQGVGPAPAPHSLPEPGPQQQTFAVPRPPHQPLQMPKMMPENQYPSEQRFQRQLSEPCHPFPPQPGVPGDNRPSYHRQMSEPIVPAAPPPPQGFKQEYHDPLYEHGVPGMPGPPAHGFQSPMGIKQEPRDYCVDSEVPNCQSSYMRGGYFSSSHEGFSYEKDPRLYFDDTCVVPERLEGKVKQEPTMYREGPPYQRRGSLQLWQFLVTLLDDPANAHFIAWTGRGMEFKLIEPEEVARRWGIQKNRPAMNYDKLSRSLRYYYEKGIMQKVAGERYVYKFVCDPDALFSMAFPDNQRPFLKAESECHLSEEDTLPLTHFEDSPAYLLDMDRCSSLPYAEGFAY
# In short: as §1
# [12] = target: HSF1 (Homo sapiens, UniProt Q00613 1-529); conditions: protein: recombinant; tags: N-terminal GST; chain copies: 3; dsDNA, one strand shown
# HSF1, sequence (Q00613 whole entry): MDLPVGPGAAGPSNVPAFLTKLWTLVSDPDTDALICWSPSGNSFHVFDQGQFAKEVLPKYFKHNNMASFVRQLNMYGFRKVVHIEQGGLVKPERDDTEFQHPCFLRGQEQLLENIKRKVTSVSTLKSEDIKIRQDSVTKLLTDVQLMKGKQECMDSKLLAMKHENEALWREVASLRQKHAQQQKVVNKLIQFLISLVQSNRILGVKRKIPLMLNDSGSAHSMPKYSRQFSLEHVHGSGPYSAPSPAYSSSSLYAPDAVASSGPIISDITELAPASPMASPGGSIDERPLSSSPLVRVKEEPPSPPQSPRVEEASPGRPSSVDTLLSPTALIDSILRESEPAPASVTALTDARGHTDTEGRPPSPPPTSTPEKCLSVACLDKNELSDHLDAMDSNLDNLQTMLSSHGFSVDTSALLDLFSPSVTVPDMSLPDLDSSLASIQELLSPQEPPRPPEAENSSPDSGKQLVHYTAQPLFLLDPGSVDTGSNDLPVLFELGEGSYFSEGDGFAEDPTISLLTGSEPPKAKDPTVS
# In short: as §1
# [13] = target: T8, SPIC (Homo sapiens, UniProt Q8N5J4 1-248); conditions: protein: recombinant; tags: N-terminal GST; dsDNA, one strand shown
# T8 sequence: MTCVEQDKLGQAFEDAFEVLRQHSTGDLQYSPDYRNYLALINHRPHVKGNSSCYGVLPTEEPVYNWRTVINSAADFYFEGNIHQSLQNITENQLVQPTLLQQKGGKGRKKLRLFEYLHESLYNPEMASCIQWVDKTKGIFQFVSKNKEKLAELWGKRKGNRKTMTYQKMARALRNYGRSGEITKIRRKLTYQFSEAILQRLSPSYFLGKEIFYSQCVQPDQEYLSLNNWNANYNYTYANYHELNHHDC
# In short: as §1
# [14] = target: ELF4 (Homo sapiens, UniProt Q99607 1-663); conditions: protein: recombinant; tags: N-terminal GST; dsDNA, one strand shown
# ELF4, sequence (Q99607 whole entry): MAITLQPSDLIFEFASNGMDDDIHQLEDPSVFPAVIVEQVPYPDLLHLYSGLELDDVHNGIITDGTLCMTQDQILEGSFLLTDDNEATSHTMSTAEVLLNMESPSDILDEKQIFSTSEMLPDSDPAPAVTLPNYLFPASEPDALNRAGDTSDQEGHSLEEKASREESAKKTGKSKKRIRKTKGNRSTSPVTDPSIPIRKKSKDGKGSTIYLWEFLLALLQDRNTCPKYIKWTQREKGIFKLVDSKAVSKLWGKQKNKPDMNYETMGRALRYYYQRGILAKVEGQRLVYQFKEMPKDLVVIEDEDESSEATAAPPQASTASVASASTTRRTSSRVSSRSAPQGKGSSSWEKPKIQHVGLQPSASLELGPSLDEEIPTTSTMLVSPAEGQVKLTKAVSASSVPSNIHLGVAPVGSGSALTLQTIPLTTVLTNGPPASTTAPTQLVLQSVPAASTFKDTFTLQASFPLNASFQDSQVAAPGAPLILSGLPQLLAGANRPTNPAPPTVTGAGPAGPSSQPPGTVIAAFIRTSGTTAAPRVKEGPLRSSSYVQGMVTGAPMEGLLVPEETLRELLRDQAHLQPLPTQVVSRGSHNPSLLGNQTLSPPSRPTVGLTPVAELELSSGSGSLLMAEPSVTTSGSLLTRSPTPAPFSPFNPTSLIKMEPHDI
# In short: as §1
# [15] = target: T9, ELK4 (Homo sapiens, UniProt P28324-2 1-405); conditions: protein: recombinant; tags: N-terminal GST; dsDNA, one strand shown
# T9 sequence: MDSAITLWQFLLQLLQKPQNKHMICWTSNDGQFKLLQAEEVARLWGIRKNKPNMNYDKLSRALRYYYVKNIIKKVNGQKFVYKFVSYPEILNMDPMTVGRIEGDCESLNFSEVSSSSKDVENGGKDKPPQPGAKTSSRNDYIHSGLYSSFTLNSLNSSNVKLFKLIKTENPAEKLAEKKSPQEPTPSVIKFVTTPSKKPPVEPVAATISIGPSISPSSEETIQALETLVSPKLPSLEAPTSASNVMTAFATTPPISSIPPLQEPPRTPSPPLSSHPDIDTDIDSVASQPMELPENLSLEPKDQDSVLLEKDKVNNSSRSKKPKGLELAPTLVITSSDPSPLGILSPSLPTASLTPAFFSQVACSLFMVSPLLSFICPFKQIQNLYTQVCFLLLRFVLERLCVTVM
# In short: as §1
# [16] = target: T10, ETV2 (Homo sapiens, UniProt O00321 1-342); conditions: protein: recombinant; tags: N-terminal GST; dsDNA, one strand shown
# T10 sequence: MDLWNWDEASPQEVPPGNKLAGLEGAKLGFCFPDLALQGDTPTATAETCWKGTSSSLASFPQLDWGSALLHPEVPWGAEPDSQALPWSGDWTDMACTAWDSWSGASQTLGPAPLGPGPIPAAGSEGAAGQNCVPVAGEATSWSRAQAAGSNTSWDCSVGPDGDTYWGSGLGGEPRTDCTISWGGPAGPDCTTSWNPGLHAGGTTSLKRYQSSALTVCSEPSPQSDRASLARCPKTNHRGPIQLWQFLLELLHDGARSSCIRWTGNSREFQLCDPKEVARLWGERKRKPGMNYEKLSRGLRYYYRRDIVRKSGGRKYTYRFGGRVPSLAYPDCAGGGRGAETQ
# In short: as §1
# [17] = target: T11, ELF3 (Homo sapiens, UniProt P78545 1-371); conditions: protein: recombinant; tags: N-terminal GST; dsDNA, one strand shown
# T11 sequence: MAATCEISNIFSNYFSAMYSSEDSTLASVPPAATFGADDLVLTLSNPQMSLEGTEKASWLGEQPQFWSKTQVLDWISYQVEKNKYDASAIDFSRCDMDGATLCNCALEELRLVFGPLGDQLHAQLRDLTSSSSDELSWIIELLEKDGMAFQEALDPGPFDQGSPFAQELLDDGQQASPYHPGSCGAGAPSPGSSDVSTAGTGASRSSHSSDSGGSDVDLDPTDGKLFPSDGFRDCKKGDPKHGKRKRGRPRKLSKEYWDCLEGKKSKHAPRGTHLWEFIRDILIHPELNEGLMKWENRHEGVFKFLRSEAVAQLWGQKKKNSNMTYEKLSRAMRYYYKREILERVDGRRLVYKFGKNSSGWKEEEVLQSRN
# In short: as §1
# [18] = target: CRX (Homo sapiens, UniProt O43186 1-299); conditions: protein: recombinant; tags: N-terminal GST; dsDNA, one strand shown
# CRX, sequence (O43186 whole entry): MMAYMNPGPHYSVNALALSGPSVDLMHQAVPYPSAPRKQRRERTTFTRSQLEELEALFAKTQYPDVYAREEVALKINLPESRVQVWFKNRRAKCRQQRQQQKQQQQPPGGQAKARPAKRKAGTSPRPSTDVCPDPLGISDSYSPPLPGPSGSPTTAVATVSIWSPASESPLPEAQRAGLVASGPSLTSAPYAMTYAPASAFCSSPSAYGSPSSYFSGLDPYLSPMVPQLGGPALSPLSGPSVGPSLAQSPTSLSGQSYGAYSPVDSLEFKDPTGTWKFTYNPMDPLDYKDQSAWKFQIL
# In short: as §1
# [19] = target: ETV1 (Homo sapiens, UniProt P50549 1-477); conditions: protein: recombinant; tags: N-terminal GST; dsDNA, one strand shown
# ETV1, sequence (P50549 whole entry): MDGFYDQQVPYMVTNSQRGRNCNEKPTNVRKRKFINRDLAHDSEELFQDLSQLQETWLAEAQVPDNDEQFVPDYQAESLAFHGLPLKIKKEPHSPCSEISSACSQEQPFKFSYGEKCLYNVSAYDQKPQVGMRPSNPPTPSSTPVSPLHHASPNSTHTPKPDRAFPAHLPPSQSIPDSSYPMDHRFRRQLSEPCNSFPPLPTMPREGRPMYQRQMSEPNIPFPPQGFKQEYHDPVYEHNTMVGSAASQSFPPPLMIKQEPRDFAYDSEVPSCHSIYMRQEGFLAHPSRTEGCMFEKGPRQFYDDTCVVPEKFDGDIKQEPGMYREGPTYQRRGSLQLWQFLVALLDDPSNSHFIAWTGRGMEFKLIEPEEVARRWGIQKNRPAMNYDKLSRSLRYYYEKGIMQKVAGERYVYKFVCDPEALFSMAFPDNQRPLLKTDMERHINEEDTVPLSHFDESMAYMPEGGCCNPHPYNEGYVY
# In short: as §1
sequence,measurement,setting,value
TTACTT,binding signal,[1],"1.44 fold enrichment (6-mer frequency, TF over GST control)"
same,binding signal,[2],"1.53 fold enrichment (6-mer frequency, TF over GST control)"
same,binding signal,[3],"1.44 fold enrichment (6-mer frequency, TF over GST control)"
same,binding signal,[4],"1.44 fold enrichment (6-mer frequency, TF over GST control)"
same,binding signal,[5],"1.53 fold enrichment (6-mer frequency, TF over GST control)"
same,binding signal,[6],"1.58 fold enrichment (6-mer frequency, TF over GST control)"
same,binding signal,[7],"1.59 fold enrichment (6-mer frequency, TF over GST control)"
same,binding signal,[8],"1.58 fold enrichment (6-mer frequency, TF over GST control)"
same,binding signal,[9],"1.64 fold enrichment (6-mer frequency, TF over GST control)"
same,binding signal,[10],"1.55 fold enrichment (6-mer frequency, TF over GST control)"
same,binding signal,[11],"1.53 fold enrichment (6-mer frequency, TF over GST control)"
same,binding signal,[12],"1.41 fold enrichment (6-mer frequency, TF over GST control)"
same,binding signal,[13],"1.33 fold enrichment (6-mer frequency, TF over GST control)"
same,binding signal,[14],"1.46 fold enrichment (6-mer frequency, TF over GST control)"
same,binding signal,[15],"1.33 fold enrichment (6-mer frequency, TF over GST control)"
same,binding signal,[16],"1.66 fold enrichment (6-mer frequency, TF over GST control)"
same,binding signal,[17],"1.75 fold enrichment (6-mer frequency, TF over GST control)"
same,binding signal,[18],"1.95 fold enrichment (6-mer frequency, TF over GST control)"
same,binding signal,[19],"1.55 fold enrichment (6-mer frequency, TF over GST control)"

# — publication PMC7862700, “An all-to-all approach to the identification of sequence-specific readers for epigenetic DNA modifications on cytosine”
